Results published in PubChem BioAssay AID488969 (Vanderbilt High Throughput Screening Facility, 2010).
Over roughly 110,000 compounds, “z-score” has its median near -0.1; the highest 2% begin near 2. This excerpt belongs to a sample that is enriched for the highest values. The source made the active and inactive calls.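 The calls were made as follows: active = z-score in the third read window above 3 or below -3; inactive = the rest.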

molecular target: Metabotropic glutamate receptor 8 (Rattus norvegicus) (UniProt P70579); assay: rat mGluR8 modulators via GIRK flux, primary screen, cell-based, thallium flux, HTS (AID 488969); details: HEK293 rat mGluR8, GIRK (G protein-gated inwardly rectifying potassium channel) thallium flux, FluoZin2; at 10 µM; stronger effect = higher value; submaximal glutamate (EC20) added with thallium
Sequence (P70579 whole entry, looked up): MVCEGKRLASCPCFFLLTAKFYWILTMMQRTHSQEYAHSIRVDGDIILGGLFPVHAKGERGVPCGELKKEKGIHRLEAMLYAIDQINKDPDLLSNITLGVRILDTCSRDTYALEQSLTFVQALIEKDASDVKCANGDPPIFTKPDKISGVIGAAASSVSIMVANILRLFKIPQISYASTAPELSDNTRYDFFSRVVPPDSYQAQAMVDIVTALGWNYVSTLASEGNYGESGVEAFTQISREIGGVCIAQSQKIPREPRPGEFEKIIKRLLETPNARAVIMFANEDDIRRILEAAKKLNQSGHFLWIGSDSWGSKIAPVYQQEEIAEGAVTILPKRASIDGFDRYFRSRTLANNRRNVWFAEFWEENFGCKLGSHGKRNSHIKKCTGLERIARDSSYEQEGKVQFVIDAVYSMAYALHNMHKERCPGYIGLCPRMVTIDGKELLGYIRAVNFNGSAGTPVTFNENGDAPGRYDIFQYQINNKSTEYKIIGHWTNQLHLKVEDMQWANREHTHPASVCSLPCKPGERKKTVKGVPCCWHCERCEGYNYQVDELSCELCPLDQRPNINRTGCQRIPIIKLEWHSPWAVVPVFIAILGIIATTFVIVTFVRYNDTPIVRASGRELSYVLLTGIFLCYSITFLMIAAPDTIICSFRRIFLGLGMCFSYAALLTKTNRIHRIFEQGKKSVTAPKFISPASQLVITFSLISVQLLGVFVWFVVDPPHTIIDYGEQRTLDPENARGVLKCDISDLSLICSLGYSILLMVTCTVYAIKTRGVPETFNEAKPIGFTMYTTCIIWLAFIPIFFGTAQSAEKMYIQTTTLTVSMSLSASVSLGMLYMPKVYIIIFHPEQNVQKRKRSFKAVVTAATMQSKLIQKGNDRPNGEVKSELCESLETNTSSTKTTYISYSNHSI

In order of falling z-score:
1. S=C(NCCc1ccccc1)N/N=C/c1cccc(Cl)c1Cl  2.63
2. CCN1CCCC1CNc1ncnc2c1[nH]c1ccc(F)cc12 (stereo unspecified)  2.55
3. CC1CCc2nc(NC(=O)CN3CCN(Cc4ccc5c(c4)OCO5)CC3)sc2C1 (stereo unspecified)  2.47
4. Cc1ccc(CSc2nc3ccncc3[nH]2)cc1  2.46
5. Cc1cc(C)cc(NC(=O)CSc2nc3ccncc3[nH]2)c1  2.24
6. S=C(NCc1ccco1)N/N=C/c1ccccc1Cl  2.22
7. S=C(NCc1ccco1)N/N=C/c1ccc(Cl)cc1  2.21
8. Cc1cnc(NC(=O)CSc2nc3ccccc3c(=O)[nH]2)s1  2.14
9. COc1ccc(N2CCSC2C(=O)NN)cc1 (stereo unspecified)  2.09
10. O=C(O)C1CCCCC1C(=O)Nc1cc(Cl)ccc1Cl (stereo unspecified)  2.08
11. CNC(=S)N/N=C/c1ccccc1Cl  1.82
12. CCCCOc1ccc(Br)cc1/C(C)=N/NC1=NCCN1  1.54
13. O=[N+]([O-])c1ccc(Cl)c(/C=N/NC(=S)Nc2ccccc2)c1  1.33
14. COc1ccc(C(=O)NC(=S)N2CCCCC2)cc1[N+](=O)[O-]  1.25
15. Cc1ccc(CSc2nc3ncccc3[nH]2)cc1  1.17
16. CCCCCOc1ccc(Br)cc1/C(C)=N/NC1=NCCN1  1.05
17. CC1CN=C(N(C(=O)Nc2ccccc2)c2ccc(S(=O)(=O)N3CCOCC3)cc2)S1 (stereo unspecified)  0.945
18. S=C(NCc1ccco1)Nc1cccc(Cl)c1  0.899
19. CCOc1ccc(C(=O)NC(=S)N2CCN(c3ccc(C(F)(F)F)cc3[N+](=O)[O-])CC2)cc1  0.854
20. Oc1ccc(/C=N/NC(=S)NCc2ccco2)cc1  0.806
21. O=C(O)c1ccc(N2C(=O)c3cccc(Oc4ccc(Cl)cc4)c3C2=O)cc1  0.79
22. Clc1ccc(CSc2nc3ccncc3[nH]2)cc1  0.673
23. Cc1nn(-c2cc(C)c3ccccc3n2)c2c1CCC2  0.557
24. Clc1ccccc1CSc1nc2ccncc2[nH]1  0.533
25. Cc1cccc(C)c1NC(=O)CSc1nc2ccccc2c(=O)[nH]1  0.493
26. Cc1ccccc1N1C(=O)C(Oc2ccc(Cl)cc2)C1CNC(C)(C)C (stereo unspecified)  0.46
27. O=C(CSc1nc2ccccc2n1CC(=O)N1CCCC1)Nc1nccs1  0.452
28. CC1(C)NC(=O)N(CC(O)CNC23CC4CC(CC(C4)C2)C3)C1=O (stereo unspecified)  0.426
29. Cc1c(C)n(C)c2ccc(C(=O)Nc3cccc4ccccc34)cc12  0.368
30. CCn1c(Cc2ccc(OC)cc2)nnc1SCC(=O)N1CCN(c2ccccc2)CC1  0.352
31. C[N+]1=C(/C=C/Nc2ccccc2Cl)C(C)(C)c2ccccc21  0.3
32. S=C(NCCc1ccccc1)N/N=C/c1ccccc1Cl  0.283
33. S=C(NCc1ccco1)Nc1cc(Cl)c(Cl)cc1Cl  0.256
34. Cc1c(CCOC(=O)CC23CC4CC(CC(C4)C2)C3)sc[n+]1Cc1ccccc1  0.256
35. COc1ccc2nc(SCC(=O)Nc3ccc4c(c3)CCC4)[nH]c2c1  0.226
36. CC1=CC(C)(C)N(C(=O)CSc2ncn[nH]2)c2ccc(C)cc21  0.223
37. O=C(Nc1ccc(Cl)cn1)c1cccc(F)c1  0.192
38. CC(C)COC(=O)c1nnsc1NC(=O)Nc1ccccc1  0.142
39. CCN(CC)c1ccc(/C=N/NC(=S)NCc2ccco2)cc1  0.137
40. COc1cccc(NC(=O)c2ccc(-n3cccn3)nc2)c1  0.109
41. CCc1ccc(/C=N/NC(=S)NCCc2ccccc2)cc1  0.0899
42. O=C(Nc1cc(C(F)(F)F)ccc1N1CCCC1)c1cccnc1  0.0707
43. Fc1ccc2[nH]c3c(NCCN4CCOCC4)ncnc3c2c1  0.07
44. COc1ccccc1N1CCSC1C(N)=O (stereo unspecified)  0.0543
45. COc1cccc(OC)c1C(=O)NC(=S)N1CCN(c2ccc(C(F)(F)F)cc2[N+](=O)[O-])CC1  0.046
46. CN(C)CCCNC(=O)COc1ccc(Br)cc1Cl  0.032
47. O=C(Cn1nnc(-c2ccccc2-n2cnnn2)n1)N1CCCCC1  0.026
48. CCOc1ccc(NC(=O)CSc2nnc(C3CC3)n2N)cc1  0.0098
49. CN(C)c1ccc(/C=N/NC(=S)NCc2ccco2)cc1  0.0065
50. Cc1ccc(CN(Cc2ccco2)S(=O)(=O)c2ccc(S(=O)(=O)NCC3CCCO3)cc2)cc1 (stereo unspecified)  -0.00067
51. O=C(Nc1ccc(F)cc1F)c1ccc(-n2cncn2)nc1  -0.0309
52. O=C(CSc1nc2cc(Cl)ccc2s1)NCc1ccc2c(c1)OCO2  -0.0385
53. COC(=O)c1[nH]c2ccc(F)cc2c1NC(=O)CCN1CC(C)OC(C)C1 (stereo unspecified)  -0.0436
54. CS(=O)(=O)N(CC(=O)N1CCN(c2ccccc2)CC1)c1ccc(Cl)c(C(F)(F)F)c1  -0.0753
55. Cc1ccc(C(=O)N[C@H](C(=O)OCC(=O)NC2CCS(=O)(=O)C2)C(C)C)cc1 (stereo partly specified)  -0.0806
56. O=C(Nc1cc(C(F)(F)F)ccc1N1CCCCC1)c1cccc([N+](=O)[O-])c1  -0.0811
57. CO/N=C/c1ccc(N2CCN(C(=O)c3cccc(C(F)(F)F)c3)CC2)c([N+](=O)[O-])c1  -0.0941
58. COc1ccc(CCNC(=O)CCC(=O)N2CCN(S(=O)(=O)c3ccc(Cl)cc3)CC2)cc1OC  -0.0943
59. Cc1ccc(/C=N/NC(=S)NC(C)C)o1  -0.11
60. COc1ccc(CNC(=O)C2CCN(S(=O)(=O)c3c(C)n[nH]c3C)CC2)cc1  -0.115
61. Nc1nnc(Cc2ccccc2)s1  -0.122
62. COC(=O)N1CCN(c2ccc(OC)cc2)CC1  -0.134
63. Cc1cnc(NC(=O)CSc2ccccc2)s1  -0.175
64. COc1cc(/C=N/O)c(Br)cc1OCC(=O)Nc1ccccc1C  -0.175
65. O=C(O)C1CCCCC1C(=O)Nc1ccccc1Cl (stereo unspecified)  -0.189
66. c1ccc2c(c1)CCCN2c1nc2ccccc2n2cnnc12  -0.203
67. O=C(O)C1CC=CCC1C(=O)Nc1cc(Cl)ccc1Cl (stereo unspecified)  -0.205
68. CCOC(=O)c1ccc(Oc2c(C)oc3cc(OS(C)(=O)=O)ccc3c2=O)cc1  -0.214
69. COc1ccc(OC)c(NC(=O)C2CC(=O)n3ncnc3N2)c1 (stereo unspecified)  -0.244
70. Cc1ccc(-c2nnn(CC(=O)NCc3ccccc3)n2)c(-n2cnnn2)c1  -0.255
71. Cc1ccc(C)c(NC(=S)NC(NC(=O)/C=C/c2ccccc2)C(Cl)(Cl)Cl)c1 (stereo unspecified)  -0.264
72. CN(CC(=O)Nc1ccc(F)c(F)c1F)C(=O)/C=C/c1ccc(Cl)cc1  -0.265
73. CCCCC(=O)NC(=S)NNC(=O)CC#N  -0.265
74. NC(=O)N/N=C\c1cc(Br)ccc1O  -0.265
75. CC1CCCN(c2ccc(C(=O)OCC(=O)N3c4ccccc4Sc4ccccc43)cc2[N+](=O)[O-])C1 (stereo unspecified)  -0.269
76. CCN(CC)C(=O)c1cnn(-c2ccccc2)c1NC(=O)c1cccs1  -0.27
77. COc1ccc(Cl)cc1NC(=O)NC(C)c1ccncc1 (stereo unspecified)  -0.275
78. O=[N+]([O-])c1cc(C(F)(F)F)ccc1N1CCN(S(=O)(=O)c2ccc3ccccc3c2)CC1  -0.295
79. O=C(Cn1cc(/C=N/O)c2ccccc21)N1CCOCC1  -0.312
80. CC1CCc2nc(NC(=O)CN3CCOCC3)sc2C1 (stereo unspecified)  -0.313
81. CC1CCc2nc(NC(=O)Nc3ccc4c(c3)OCO4)sc2C1 (stereo unspecified)  -0.337
82. CCc1ccc(/C=C/C(=O)c2ccc(S(=O)(=O)N(C)C)cc2)cc1  -0.379
83. COc1ccccc1NC(=O)c1ccc(S(=O)(=O)N(C)C)cc1  -0.403
84. Cc1ccc2nc(SCC(=O)Nc3ccc4c(c3)OCCO4)[nH]c2c1  -0.404
85. COc1ccc(C2Nc3ccccc3C(=O)N2Cc2ccco2)cc1COc1ccc(F)cc1 (stereo unspecified)  -0.406
86. Nc1cc(=O)[nH]c(SCc2cccc(Cl)c2)n1  -0.406
87. CCn1cc(C(=O)O)c(=O)c2cc(F)c(N3CCN(S(=O)(=O)c4ccc(Br)cc4)CC3)cc21  -0.406
88. O=C(CCNC(=O)Cn1ccc2ccccc2c1=O)NCCN1CCN(c2cccc(Cl)c2)CC1  -0.463
89. Cc1c(C(=O)Nc2ccc(-c3nnc4n3CCCCC4)cc2)oc2ccc(Br)cc12  -0.49
90. CCOC(=O)c1c(NC(=O)CSc2nnc(C)c(=O)[nH]2)sc2c1CCCC2  -0.522
91. CCn1c(=NC(=O)c2ccc(N3C(=O)CCC3=O)cc2)sc2c(OC)ccc(OC)c21  -0.536
92. Cc1cc(C)cc(NC(=O)CSc2nc3[nH]ncc3c(=O)[nH]2)c1  -0.54
93. CC1=CC(C)(C)N(C(=O)c2ccccc2)c2ccc(C)cc21  -0.576
94. Cc1c(C(=O)NCCc2ccc3c(c2)OCCO3)oc2ccccc12  -0.63
95. COc1cc(/C=N/NC(=S)NCc2ccco2)cc(OC)c1OC  -0.66
96. C(=C\c1ccccc1)/CSc1nnc(-c2ccccc2)n1Cc1ccco1  -0.701
97. C=CCn1c(COc2ccc(Cl)cc2)nnc1SCC(=O)N1CC(=O)Nc2ccccc21  -0.735
98. O=C(CSc1nc2ccccc2[nH]1)Nc1ccc2c(c1)CCC2  -0.809
99. S=C1NC(c2ccccc2)N2C(=S)NC(c3ccccc3)N12 (stereo unspecified)  -1.08

In the case of S=C(NCc1ccco1)Nc1ccc(Cl)c(Cl)c1, the z-score is reported as 8.32 (active).
With S=C(N/N=C/c1ccccc1Cl)Nc1ccccc1 the z-score was 6.51 (active).
In the case of Clc1cccc(CSc2nc3ccncc3[nH]2)c1, the z-score is reported as 9.69 (active).
For O=C(CSc1nc2ccc(Cl)cc2[nH]1)Nc1ccc2c(c1)CCC2, the z-score was 3.89 (active).
With Cc1ccc(-c2nnn(CC(=O)N3CCCCC3)n2)c(-n2cnnn2)c1 the z-score was 3.32 (active).
With CCOc1ccc(Br)cc1/C(C)=N\NC1=NCCN1 the z-score was 3.75 (active).
In the case of CCC(=O)N1c2ccc(C)cc2C2=NNC(=S)NC21O (stereo unspecified), the z-score is reported as 3.09 (active).
In the case of COc1cc(OC)cc(C(=O)NC(=S)N2CCN(c3ccc(C(F)(F)F)cc3[N+](=O)[O-])CC2)c1, the z-score is reported as 4.05 (active).
In the case of COc1cccc(C(=O)NC(=S)N2CCN(c3ccc(C(F)(F)F)cc3[N+](=O)[O-])CC2)c1, the z-score is reported as 4.68 (active).
For CC(C)Oc1cccc(C(=O)NC(=S)N2CCN(c3ccc(C(F)(F)F)cc3[N+](=O)[O-])CC2)c1, the z-score was 6.72 (active).
Clc1ccc2[nH]c3c(NCC4CCCO4)ncnc3c2c1 (stereo unspecified) was tested, and the z-score was -3.05 (active).
For CC(C)NC(=S)N/N=C/c1cc(Br)ccc1O, the z-score was 6.43 (active).
